From the supplement of paper PMC13380429 come the findings set out here.

Assay [1] deals with Vero E6 infected with SARS-CoV-2. Description: morphology score (similarity to uninfected cells); higher = more like uninfected cells. Conditions: 24 h.
The test system is the same in assay [2]. Put plainly: SARS-CoV-2 infection rate relative to infected DMSO; higher = more infection, active = 60 or less. Particulars: 24 h.

Consider `O=C(O)c1ccccc1Nc1cc(Cl)ccc1C(=O)O` [lobenzarit] (10 µM), for which the morphology score in assay [1] was 0.04. Further, the SARS-CoV-2 infection rate in assay [2] is 113% (inactive).

Turning to `COc1cccc2c1C(=O)c1c(O)c3c(c(O)c1C2=O)C[C@@](O)(/C(CO)=N/NC(=O)CCCCCN1C(=O)C=CC1=O)C[C@@H]3O[C@H]1C[C@H](N)[C@H](O)[C@H](C)O1` [aldoxorubicin] (0.833333 µM), the morphology score in assay [1] is -0.0766. Moreover, the SARS-CoV-2 infection rate in assay [2] is 109% (inactive).

As for `CC[n+]1c(-c2ccccc2)c2cc(N)ccc2c2ccc(N)cc21` [homidium] (10 µM), the morphology score in assay [1] is 0.276. For the same molecule, in assay [2], the SARS-CoV-2 infection rate was 99.5% (inactive).

Turning to `C=C(C)CN1CC[C@]23c4c5ccc(O)c4O[C@H]2c2[nH]c4ccccc4c2C[C@@]3(O)C1C5` (10 µM), in assay [1], the morphology score was found to be 0.0617. In assay [2], the SARS-CoV-2 infection rate was 108% (inactive).

`CC(C)(Cc1c[nH]c2ccc(Cl)cc12)NCCOc1ccccc1OCC1CC1` (0.833333 µM) yielded a morphology score in assay [1] of 0.193. For the same molecule, the SARS-CoV-2 infection rate in assay [2] is 110% (inactive).

With `O=C(O)CCCNC(=O)c1cccnc1` [pikamilone] (10 µM), the morphology score in assay [1] was determined as 0.0672. In assay [2], the SARS-CoV-2 infection rate is 100% (inactive).

With `COc1cc(CNC(=O)CCCC/C=C/C(C)C)ccc1O` [capsaicin] (10 µM), in assay [1], the morphology score turned out to be 0.0697. Moreover, the SARS-CoV-2 infection rate in assay [2] is 107% (inactive).

`Cn1c(=O)c2[nH]c(Br)nc2n(C)c1=O` [pamabrom] (10 µM) had a morphology score in assay [1] of 0.0536. Besides, in assay [2], the SARS-CoV-2 infection rate is 101% (inactive).

With `Cc1c(C(=O)N2CCOc3ccc(-c4ccc(N)nc4)cc3C2)ccc(S(C)(=O)=O)c1F` (0.833333 µM), the morphology score in assay [1] is -0.0918. In addition, in assay [2], the SARS-CoV-2 infection rate is 110% (inactive).

As for `O=C1[C@@H]2[C@H]3CC[C@H](C3)[C@@H]2C(=O)N1C[C@@H]1CCCC[C@H]1CN1CCN(c2nsc3ccccc23)CC1` [lurasidone] (10 µM), in assay [1], the morphology score came out at 0.0507. Also, in assay [2], the SARS-CoV-2 infection rate was 96.5% (inactive).

As to `CCCCCCCCCCCCOS(=O)(=O)O` [dodecyl-sulfate] (10 µM), the morphology score in assay [1] worked out at 0.0848. Further, the SARS-CoV-2 infection rate in assay [2] is 103% (inactive).

`CC(C)NCC(O)COc1cccc2ccccc12` (configuration not stated) [propranolol] (10 µM): the morphology score in assay [1] is 0.148. Besides, the SARS-CoV-2 infection rate in assay [2] was 103% (inactive).

In turn, `NCC(=O)N1C[C@H](NC(=O)c2ccccc2)C[C@H]1C(=O)O` [danegaptide] (10 µM) showed a morphology score in assay [1] of 0.0415. For the same molecule, in assay [2], the SARS-CoV-2 infection rate was 105% (inactive).

In assay [1], `O=C1C2CC=CCC2C(=O)N1SC(Cl)(Cl)Cl` (configuration not stated) [captan] (10 µM) returned a morphology score of 0.232. Moreover, the SARS-CoV-2 infection rate in assay [2] was 93% (inactive).

In turn, `O[C@H]([C@H](O)[C@@H]1CO1)[C@H]1CO1` [dianhydrogalactitol] (10 µM) showed a morphology score in assay [1] of -0.0725. Moreover, the SARS-CoV-2 infection rate in assay [2] was 114% (inactive).

In turn, `CN(C)C[C@H](O)Cn1c2ccc(Br)cc2c2cc(Br)ccc21` (racemic) [wiskostatin] (0.833333 µM) had a morphology score in assay [1] of 0.146. In addition, the SARS-CoV-2 infection rate in assay [2] was 110% (inactive).

The molecule `O=C(O)C1CN(Cc2ccc(-c3nc4cc(Cc5ccccc5F)ccc4s3)c(F)c2)C1` (10 µM) displayed a morphology score in assay [1] of -0.0698. Moreover, in assay [2], the SARS-CoV-2 infection rate is 113% (inactive).

With `CCC(=O)O[C@]1(C(=O)CO)CC[C@H]2[C@@H]3CCC4=CC(=O)CC[C@]4(C)[C@H]3CC[C@@]21C` (10 µM), the morphology score in assay [1] turned out to be 0.188. Further, the SARS-CoV-2 infection rate in assay [2] is 102% (inactive).

On to `C[C@@H](O)[C@H]1C(=O)N2C(C(=O)O)=C(S[C@@H]3CN[C@H](CNS(N)(=O)=O)C3)[C@H](C)[C@H]12` [doripenem] (10 µM), for which the morphology score in assay [1] turned out to be 0.131. Further, the SARS-CoV-2 infection rate in assay [2] is 100% (inactive).

With `O=c1cccc2n1C[C@@H]1CNC[C@H]2C1` [cytisine] (10 µM), the morphology score in assay [1] came to 0.0351. Further, the SARS-CoV-2 infection rate in assay [2] was 114% (inactive).

For `CCCCCCCC/C=C\CCCCCCCC(=O)NCc1ccc(O)c(OC)c1` [olvanil] (10 µM), the morphology score in assay [1] was found to be 0.22. In addition, the SARS-CoV-2 infection rate in assay [2] is 96% (inactive).

The molecule `Nc1cccc(CNC(=O)c2ccc(Oc3ccc(OCc4cccc(F)c4)cc3)nc2)c1` (10 µM) returned a morphology score in assay [1] of -0.419. Further, the SARS-CoV-2 infection rate in assay [2] is 119% (inactive).

In assay [1], `CCNC1(C(N)=O)CCN(c2ncnc3c2nc(-c2ccccc2Cl)n3-c2ccc(Cl)cc2)CC1` (10 µM) showed a morphology score of -0.024. Further, the SARS-CoV-2 infection rate in assay [2] is 108% (inactive).

For `CCOC(=O)Nc1cc2c(c(N)n1)N=C(c1ccccc1)[C@H](C)N2` [mivobulin] (10 µM), in assay [1], the morphology score is -0.0939. In addition, the SARS-CoV-2 infection rate in assay [2] was 112% (inactive).

In the case of `CC[C@@H]1/C=C(\C)C[C@H](C)C[C@H](OC)[C@H]2O[C@@](O)(C(=O)C(=O)N3CCCC[C@H]3C(=O)O[C@H](/C(C)=C/[C@@H]3CC[C@@H](O)[C@H](OC)C3)[C@H](C)[C@@H](O)CC1=O)[C@H](C)C[C@@H]2OC` [ascomycin] (10 µM), in assay [1], the morphology score was 0.0662. Also, the SARS-CoV-2 infection rate in assay [2] is 100% (inactive).

On to `Nc1nc(F)nc2c1ncn2[C@@H]1O[C@H](COP(=O)(O)O)[C@@H](O)[C@@H]1O` [fludarabine-phosphate] (10 µM), for which the morphology score in assay [1] worked out at 0.103. In assay [2], the SARS-CoV-2 infection rate is 82.5% (inactive).
